Measured values reported in PubChem BioAssay AID1159580 (chemical genetic matrix, 2015).
About 2,000 (36%) of roughly 5,500 compounds were called active. About 18% were inconclusive and are not listed. Rule as the data show it: active = normalized growth mostly below about 0.91 (no sharp cut-off); inconclusive = no clear call, values can overlap the other calls; inactive = mostly above about 0.92. This is one part of the list.

Assay: chemical genetic growth profiling, strain panel (AID 1159580);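 also: tested at 20 µM; growth read once vehicle control cultures reached saturation at 30 °C; 1 = growth at the plate median or of vehicle wells; lower values mean less growth of the strain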
Settings: growth OD

Measured: normalized growth

NC(=NCCC[C@H](N)C(=O)O)N[N+](=O)[O-]
inactive: S. cerevisiae deletion strains, locus YJL187C, strain SWE1 (second series), stronger effect = lower value 0.983 | S. cerevisiae deletion strains, locus YJR043C, strain POL32, stronger effect = lower value 0.995 | S. cerevisiae deletion strains, locus YKL009W, strain mrt4, stronger effect = lower value 1 | S. cerevisiae deletion strains, locus YKL068W, stronger effect = lower value 0.997 | S. cerevisiae deletion strains, locus YKL085W, strain MDH1 (second series), stronger effect = lower value 0.982 | S. cerevisiae deletion strains, locus YKL085W, strain MDH1, stronger effect = lower value 0.982 | S. cerevisiae deletion strains, locus YKL160W, strain elf1, stronger effect = lower value 1.01 | S. cerevisiae deletion strains, locus YKL190W, strain CNB1, stronger effect = lower value 0.99 | S. cerevisiae deletion strains, locus YKR001C, strain vps1, stronger effect = lower value 0.98 | S. cerevisiae deletion strains, locus YKR026C, strain gcn3, stronger effect = lower value 1.01 | S. cerevisiae deletion strains, locus YKR091W, strain srl3, stronger effect = lower value 1.02 | S. cerevisiae deletion strains, locus YLL001W, strain dnm1, stronger effect = lower value 1.02 | S. cerevisiae deletion strains, locus YLL026W, stronger effect = lower value 1.02 | S. cerevisiae deletion strains, locus YLL041C, strain sdh2, stronger effect = lower value 1.02 | S. cerevisiae deletion strains, locus YLR027C, strain aat2, stronger effect = lower value 1.03 | S. cerevisiae deletion strains, locus YLR039C, strain RIC1, stronger effect = lower value 0.971 | S. cerevisiae deletion strains, locus YLR058C, strain SHM2, stronger effect = lower value 1.01 | S. cerevisiae deletion strains, locus YLR102C, strain apc9, stronger effect = lower value 1.01 | S. cerevisiae deletion strains, locus YLR221C, strain rsa3, stronger effect = lower value 0.985 | S. cerevisiae deletion strains, locus YLR258W, strain gsy2, stronger effect = lower value 1.02 | S. cerevisiae deletion strains, locus YLR262C, strain YPT6 (second series), stronger effect = lower value 1.04 | S. cerevisiae deletion strains, locus YLR262C, strain YPT6, stronger effect = lower value 1.06 | S. cerevisiae deletion strains, locus YLR268W, strain sec22, stronger effect = lower value 1 | S. cerevisiae deletion strains, locus YLR320W, strain mms22, stronger effect = lower value 1.03 | S. cerevisiae deletion strains, locus YLR330W, strain CHS5, stronger effect = lower value 1.01 | S. cerevisiae deletion strains, locus YLR342W, strain FKS1 (second series), stronger effect = lower value 1.03 | S. cerevisiae deletion strains, locus YLR342W, strain FKS1, stronger effect = lower value 1.02 | S. cerevisiae deletion strains, locus YLR357W, strain rsc2, stronger effect = lower value 1.06 | S. cerevisiae deletion strains, locus YLR370C, strain arc18, stronger effect = lower value 1.02 | S. cerevisiae deletion strains, locus YLR371W, strain rom2, stronger effect = lower value 0.997 | S. cerevisiae deletion strains, locus YLR384C, strain iki3, stronger effect = lower value 1.03 | S. cerevisiae deletion strains, locus YLR418C, strain cdc73, stronger effect = lower value 1.04 | S. cerevisiae deletion strains, locus YML016C, strain PPZ1, stronger effect = lower value 1 | S. cerevisiae deletion strains, locus YML032C, strain rad52, stronger effect = lower value 0.989 | S. cerevisiae deletion strains, locus YML120C, strain ndi1, stronger effect = lower value 1.02 | S. cerevisiae deletion strains, locus YML124C, strain tub3, stronger effect = lower value 1 | S. cerevisiae deletion strains, locus YMR058W, strain fet3, stronger effect = lower value 1.04 | S. cerevisiae deletion strains, locus YMR078C, strain ctf18, stronger effect = lower value 0.997 | S. cerevisiae deletion strains, locus YMR125W, strain sto1, stronger effect = lower value 1.01 | S. cerevisiae deletion strains, locus YMR129W, stronger effect = lower value 1.02 | S. cerevisiae deletion strains, locus YMR205C, strain PFK2, stronger effect = lower value 1.03 | S. cerevisiae deletion strains, locus YMR223W, strain ubp8, stronger effect = lower value 1.05 | S. cerevisiae deletion strains, locus YMR231W, strain pep5, stronger effect = lower value 1.01 | S. cerevisiae deletion strains, locus YMR307W, strain GAS1, stronger effect = lower value 0.982 | S. cerevisiae deletion strains, locus YNL067W, strain RPL9B, stronger effect = lower value 0.973 | S. cerevisiae deletion strains, locus YNL071W, strain lat1, stronger effect = lower value 1.01 | S. cerevisiae deletion strains, locus YNL128W, strain TEP1, stronger effect = lower value 1.01 | S. cerevisiae deletion strains, locus YNL153C, strain GIM3, stronger effect = lower value 0.975 | S. cerevisiae deletion strains, locus YNL209W, strain ssb2, stronger effect = lower value 1.03 | S. cerevisiae deletion strains, locus YNL233W, strain BNI4, stronger effect = lower value 0.968 | S. cerevisiae deletion strains, locus YNL248C, strain rpa49, stronger effect = lower value 1.01 | S. cerevisiae deletion strains, locus YNL271C, strain bni1, stronger effect = lower value 1.01 | S. cerevisiae deletion strains, locus YNL298W, strain CLA4, stronger effect = lower value 1.01 | S. cerevisiae deletion strains, locus YNL307C, strain MCK1, stronger effect = lower value 1.01 | S. cerevisiae deletion strains, locus YNL322C, strain KRE1 (second series), stronger effect = lower value 1.03 | S. cerevisiae deletion strains, locus YNL322C, strain KRE1, stronger effect = lower value 0.994 | S. cerevisiae deletion strains, locus YNR049C, strain mso1, stronger effect = lower value 1.02 | S. cerevisiae deletion strains, locus YNR052C, strain pop2, stronger effect = lower value 1.01 | S. cerevisiae deletion strains, locus YOL006C, strain TOP1, stronger effect = lower value 0.974 | S. cerevisiae deletion strains, locus YOL012C, strain htz1 2.01 | S. cerevisiae deletion strains, locus YOL147C, strain pex11, stronger effect = lower value 1 | S. cerevisiae deletion strains, locus YOR001W, strain rrp6, stronger effect = lower value 1.04 | S. cerevisiae deletion strains, locus YOR061W, strain CKA2, stronger effect = lower value 1 | S. cerevisiae deletion strains, locus YOR069W, strain VPS5, stronger effect = lower value 1.01 | S. cerevisiae deletion strains, locus YOR070C, strain gyp1, stronger effect = lower value 1.02 | S. cerevisiae deletion strains, locus YOR080W, strain dia2, stronger effect = lower value 1.02 | S. cerevisiae deletion strains, locus YOR083W, strain WHI5, stronger effect = lower value 1.03 | S. cerevisiae deletion strains, locus YOR106W, strain vam3, stronger effect = lower value 1.05 | S. cerevisiae deletion strains, locus YOR136W, strain idh2, stronger effect = lower value 0.997 | S. cerevisiae deletion strains, locus YOR144C, strain elg1, stronger effect = lower value 1 | S. cerevisiae deletion strains, locus YOR184W, strain ser1, stronger effect = lower value 1.02 | S. cerevisiae deletion strains, locus YOR265W, strain rbl2, stronger effect = lower value 1.02 | S. cerevisiae deletion strains, locus YOR270C, strain vph1, stronger effect = lower value 1.04 | S. cerevisiae deletion strains, locus YOR290C, strain snf2, stronger effect = lower value 1.02 | S. cerevisiae deletion strains, locus YOR316C, strain cot1, stronger effect = lower value 1.01 | S. cerevisiae deletion strains, locus YPL051W, strain arl3, stronger effect = lower value 1.02 | S. cerevisiae deletion strains, locus YPL055C, strain LGE1, stronger effect = lower value 0.95 | S. cerevisiae deletion strains, locus YPL078C, strain atp4, stronger effect = lower value 1.03 | S. cerevisiae deletion strains, locus YPL106C, strain sse1, stronger effect = lower value 1.04 | S. cerevisiae deletion strains, locus YPL240C, strain hsp82, stronger effect = lower value 1.01 | S. cerevisiae deletion strains, locus YPL241C, strain CIN2, stronger effect = lower value 1 | S. cerevisiae deletion strains, locus YPR119W, strain clb2, stronger effect = lower value 0.997 | S. cerevisiae deletion strains, locus YPR141C, strain kar3, stronger effect = lower value 0.998 | S. cerevisiae deletion strains, locus YPR163C, strain tif3, stronger effect = lower value 0.997 | S. cerevisiae deletion strains, locus YPR167C, strain met16, stronger effect = lower value 0.999 | S. cerevisiae deletion strains, strain wtn01, stronger effect = lower value 1 | S. cerevisiae strains, strain wild type, stronger effect = lower value 1
